Compound activity as filed in PubChem.
This is a sample that favours compounds with a hit; in the whole collection about 2.8% have one here.
HIF-2a inh = HIF-2a inhibition. 786-0 RCC cells HIF-2a reporter, luciferase luminescence, overnight. inhibition, % at 18.8 µM. 0.72% of 360,000 active;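 active means inhibition of the luminescence signal of 40% or more relative to plate controls, in a single-dose primary screen at 18.75 µM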
CF NFkB inh = cystic fibrosis NF-kB activation inhibition; KKLEB NF-kB-GFP reporter, PAF-induced, GFP fluorescence overnight; AID 588850; 0.86% of 360,000 active; inhibition, % at 5 µM;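 active means at least 50% inhibition at 5 µM, scaled per plate between neutral and stimulator controls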;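 further: PAF is a Pseudomonas aeruginosa culture filtrate used as stimulus; plate controls were PAF-stimulated DMSO wells for no effect and unstimulated DMSO wells for full effect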
MITF TRPM1 inh = MITF TRPM1 promoter inhibition in SK-MEL-5 cells | SK-MEL-5 TRPM1 promoter luciferase, 24 h | inhibition, % at 12.5 µM | 0.83% of 330,000 active | AID 488899;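 active means mean inhibition across replicates of 60% or more, whatever share of single replicates reaches that level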
Peg3 prom inh = Peg3 promoter activity inhibition; HeLa PEG-Prom luciferase reporter, luminescence, overnight; inhibition, % at 20 µM; 1.7% of 360,000 active;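 active means inhibition of at least 50% at 20 µM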
Shn3 inh set2 = inhibitors of Schnurri-3 3'UTR reporter in osteoblasts; 0.52% of 360,000 active; Clone20 osteoblast Shn3 3'UTR firefly luciferase, 24 h; inhibition, % at 12.5 µM; AID 588674;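 active means mean inhibition of at least 75% with every replicate also reaching 75%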;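 further: 0% = median of neutral control wells and 100% = pilot-screen positive control compound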
KKLEB tox = reduces viability of KKLEB cystic fibrosis airway cells; KKLEB CF airway cells viability, ATPlite luminescence, overnight; active compounds read low; cells stimulated with P. aeruginosa culture filtrate; activity change (cytotoxicity), % at 5 µM; 0.36% of 360,000 active;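 active means corrected activity change at or below -50% at 5 µM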
Mdm2-MdmX confirm = confirmation of inhibitors of human Mdm2/MdmX interaction, set 2 | shares compounds with HIF-2a inh | SaOS-2 split-luciferase Mdm2/MdmX complementation, luminescence | inhibition, % at 8 µM | 99% of 740 active;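 active means mean inhibition of the luminescence signal across two replicates at or above 26 percent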
Target sequence (O15151 whole entry, looked up): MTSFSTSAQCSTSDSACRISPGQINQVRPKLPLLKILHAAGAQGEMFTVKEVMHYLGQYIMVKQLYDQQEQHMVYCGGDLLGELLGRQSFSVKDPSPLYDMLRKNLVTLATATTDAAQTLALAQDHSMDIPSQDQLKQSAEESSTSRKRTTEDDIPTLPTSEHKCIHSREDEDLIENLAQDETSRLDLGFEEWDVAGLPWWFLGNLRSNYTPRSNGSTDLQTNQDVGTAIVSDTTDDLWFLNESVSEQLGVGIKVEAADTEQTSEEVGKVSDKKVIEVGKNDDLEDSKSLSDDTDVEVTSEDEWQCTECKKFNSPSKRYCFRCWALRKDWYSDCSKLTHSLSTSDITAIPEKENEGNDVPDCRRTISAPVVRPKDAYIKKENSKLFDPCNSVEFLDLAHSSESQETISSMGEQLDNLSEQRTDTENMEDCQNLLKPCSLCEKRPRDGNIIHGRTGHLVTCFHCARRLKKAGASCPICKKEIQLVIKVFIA
Target sequence (Q00987 whole entry, looked up): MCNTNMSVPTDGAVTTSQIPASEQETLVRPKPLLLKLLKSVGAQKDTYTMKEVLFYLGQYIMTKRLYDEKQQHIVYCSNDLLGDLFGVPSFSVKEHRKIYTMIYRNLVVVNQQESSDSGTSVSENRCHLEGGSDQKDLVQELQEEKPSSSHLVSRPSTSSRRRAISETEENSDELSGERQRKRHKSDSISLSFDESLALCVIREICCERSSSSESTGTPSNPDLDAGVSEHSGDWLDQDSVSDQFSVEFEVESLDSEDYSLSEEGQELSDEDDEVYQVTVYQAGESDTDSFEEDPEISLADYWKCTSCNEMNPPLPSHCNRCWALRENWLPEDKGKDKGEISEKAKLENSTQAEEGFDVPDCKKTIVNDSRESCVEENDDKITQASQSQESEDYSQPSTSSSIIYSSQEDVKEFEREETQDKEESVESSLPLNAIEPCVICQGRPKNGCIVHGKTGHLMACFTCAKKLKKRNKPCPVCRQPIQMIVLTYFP
HIF-2a inh conf = confirmation of HIF-2a inhibitors. shares compounds with HIF-2a inh. 786-0 RCC cells, HIF-2a luciferase reporter luminescence, overnight. inhibition, % at 18.8 µM. 56% of 1,800 active;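 active means mean inhibition across four replicates of at least 40 percent at the single tested concentration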
HIF-1a counter = inhibits HIF-1a reporter, a counter-screen for HIF-2a inhibitors; shares compounds with HIF-2a inh; MiaPaCa-2 HIF-1a luciferase reporter, desferoxamine, overnight; inhibition, % at 18.8 µM; 72% of 1,800 active; AID 651589;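 active means mean inhibition of the reporter signal across four replicates at the single tested dose of 50% or more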
* hit, by the source's call; ? = inconclusive; nt = no result shown.

SMILES	HIF-2a inh	CF NFkB inh	MITF TRPM1 inh	Peg3 prom inh	Shn3 inh set2	KKLEB tox	HIF-2a inh conf	HIF-1a counter	others
COc1cc2c(c(OC)c1OC)-c1ccc(OC)c(=O)cc1C(NC(=O)c1ccccc1)CC2 (stereo not drawn)	23	45	33	-50	0	-3	nt	nt
CCOC(=O)N1CCN(S(=O)(=O)c2c(C)nc3scc(C)n3c2=O)CC1	18	5	17	9	5	-9	nt	nt
Nc1nc2c(Cl)ccc(Cl)c2s1	14	21	6	22	-2	-4	nt	nt
CCc1[nH]nc2c1C(c1ccc(Br)s1)C(C#N)=C(N)O2 (stereo not drawn)	41*	8	13	11	-19	-1	9	12
CCOC(=O)Cn1cc(C#N)c2ccccc21	11	17	4	3	14	-14	nt	nt
COCCN(CC(=O)NC1CCCCC1)C(=O)/C=C/C(=O)c1ccc(OC)cc1O	92*	26	94*	97*	98*	5	99*	103*
COc1cc(/C=C(\C#N)c2nc3ccccc3s2)ccc1OCC(=O)Nc1ccccc1	-1	21	8	22	79	-23	nt	nt
CC1C/C(=C/c2cccn2C)C(=O)/C(=C/c2cccn2C)C1 (stereo not drawn)	-49	-53	8	-18	-22	6	nt	nt
Cc1ccc(-c2csc3ncnc(Sc4nnc(CN5CCCCCC5=O)o4)c23)cc1	94*	93*	85*	106*	7	9	100*	104*
CCOc1cc(CNc2ccc3c(c2)OCCO3)cc(Br)c1OC	45*	41	62*	46	51	-36	67*	98*
CS(=O)(=O)N1CCN(c2ccc(NC(=O)c3ccc([N+](=O)[O-])o3)cc2)CC1	79*	84*	75*	104*	97*	-65*	10	57*
COc1ccc(C(C)=O)cc1CSc1nnc(-c2ccc(Cl)cc2)n1-c1ccccc1	41*	20	31	29	5	2	16	27
CC(=O)c1ccc(-c2ccc(C(=O)NCC(c3ccc(F)cc3)N3CCOCC3)o2)cc1 (stereo not drawn)	-35	-13	-11	-38	-6	0	nt	nt
COc1cc(N2C(=O)C=CC2=O)c(OC)cc1Cl	41*	22	-4	106*	nt	-2	80*	0
COc1ccc(C(=O)N2CCN(Cc3ccccc3)CC2)cc1[N+](=O)[O-]	3	-6	10	20	6	-1	nt	nt
Cc1nc(SCc2cccc(C(=O)O)c2)nc2c1CCCC2	86*	-2	28	-48	29	0	84*	25
COc1ccc(OC)c2sc(N(CCCN(C)C)C(=O)CCS(=O)(=O)c3ccccc3)nc12	45*	86*	21	109*	19	-30	37	60*
CCCn1c(CC)nc([N+](=O)[O-])c1S(=O)(=O)c1ccccc1	46*	52*	?	-1	64	-27	29	47
CCC1Sc2ccc(S(=O)(=O)CCC(=O)NCc3ccco3)cc2NC1=O (stereo not drawn)	-15	-1	-12	8	-9	6	nt	nt
COc1cc(CNC(C)(C)CO)cc(Br)c1OCc1ccccc1	10	15	-23	0	6	-4	nt	nt
CC[C@@]1(O)C(=O)OCc2c1cc1n(c2=O)Cc2cc3c(N)cccc3nc2-1	27	76*	80*	72*	36	-23	nt	nt	Mdm2-MdmX confirm=100*
COc1cc2ncc(S(=O)(=O)c3ccccc3)c(N3CCC4(CC3)OCCO4)c2cc1OC	40*	17	19	24	43	6	22	98*
